Results taken from article PMC5540273 (PLoS ONE, 2017).
“And” between values parts separate entries of the source, which are not always exact repeats. Equal values may be shown once. Read-outs that look alike come from different tables or passages of the source.

What was measured:
[1] = tested on: ACVR2B; conditions: n = 1
[2] = tested on: ACVRL1; conditions: concentration: 1 μM, replicates: in singlicate; n = 1
[3] = tested on: T1, ADCK3; conditions: n = 1
T1 construct: gene CABC1

[4] = tested on: ADCK4; conditions: n = 1
[5] = tested on: AKT1; conditions: concentration: 1 μM, replicates: in singlicate; n = 1
[6] = tested on: AKT2; conditions: n = 1
[7] = tested on: AKT3; conditions: concentration: 1 μM, replicates: in singlicate; n = 1
[8] = tested on: ALK; conditions: n = 1
[9] = tested on: T2, AMPK-alpha1; conditions: n = 1
T2 construct: gene PRKAA1

[10] = tested on: T3, AMPK-alpha2; conditions: n = 1
T3 construct: gene PRKAA2

[11] = concentration: 1 μM, replicates: in singlicate
[12] = concentration: 1 μM,replicates: in singlicate, 1 µM
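Further: KINOMEscan kinase panel screen.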

SMILES	%Inh [1, 11] [%]	%Inh [2] [%]	%Inh [3, 11] [%]	%Inh [4, 11] [%]	%Inh [5] [%]	%Inh [6, 11] [%]	%Inh [7] [%]	%Inh [8, 11] [%]	%Inh [9, 11] [%]	%Inh [10, 11] [%]	%Inh [1, 12]	%Inh [3, 12]	%Inh [4, 12]	%Inh [6, 12]	%Inh [8, 12]	%Inh [9, 12]	%Inh [10, 12]
Cc1ccc(C(=O)Nc2ccc(Nc3ccnc4cc(-c5ccccn5)ccc34)cc2O)cc1.Cl [GW440146]	25	0	0	0	0	19	0	27	4	15							
Cc1ccccc1-n1cnc2c(N)ncnc21 [SKF-97510]	0	0	8	0	8	0	0	0	0	0							
O=C(Nc1n[nH]c2nc(-c3nccs3)c(Br)cc12)C1CC1 [SB-742251]	11	0	15	19	0	1	0	26	10	8							
COc1ccc(C2=C(Nc3cccc(C(=O)O)c3)C(=O)NC2=O)cc1 [SB-390765]	0	1	0	0	1	0	14	2	23	2							
O=C(Nc1n[nH]c2cc(-c3cccc(F)c3F)ccc12)C1CC1 [SB-733894]	18	29	6	0	0	0	1	0	0	0							
Cc1nnc(-c2ccc3occ(-c4ccc(S(C)=O)cc4)c3c2)[nH]1 (stereo not drawn)	14	0	0	0	5	4	0	0	99.1	6							
Cc1ccc(NC(=O)Nc2cccc(Cl)c2)cc1-c1ccc(C(=O)Nc2ccncc2)cc1 [GSK1398468]	1	0	5	34	0	8	0	20	7	13							
COC(=O)c1c(-c2ccccc2)c2cc(C(=O)O)ccc2c(=O)n1Cc1ccccc1	0	20	0	0	0	0	1	0	0	7							
COC(=O)c1c(-c2ccccc2)c2cc(OC)ccc2c(=O)n1Cc1ccccc1	0	0	0	0	1	12	0	28	21	0							
CSc1nn2c(=O)cc(N3CCOCC3)nc2n1Cc1cccc(C(F)(F)F)c1C [GSK2363608]		0			0		0				3% and 0%	5% and 0%	31% and 22%	9% and 13%	23% and 31%	0% and 2%	14% and 0%
CC(C)(C)c1ccc(C(=O)Nc2cn3cc(-c4cccnc4)ccc3n2)cc1	0	0	19	0	0	0	4	0	43	0							
COc1cc2nccc(Nc3ccc(NC(=O)c4ccc(C)cc4)c(O)c3)c2cc1OC.Cl [GW440132]	0	0	10	41	0	1	0	6	0	0							
CN1C(=O)C(Nc2ccc(Cl)c(C(=O)O)c2)=C(c2ccc(Cl)cc2)C1=O [SB-404290]	0	0	0	10	0	0	1	0	6	0							
CC(=O)Nc1nc2cnc(Nc3cc(NC(=O)c4cccc(CCC#N)c4)ccc3C)nc2s1	0	15	4	0	17	33	0	0	8	7							
O=C(Nc1ccc2c(c1)OCO2)NC1CCN(c2ccnc(Nc3ccc(F)cc3)n2)C1 (stereo not drawn) [GSK1379724]	0	0	6	36	0	0	0	29	10	0							
Cc1cc(NCC(c2ccccc2)c2ccccc2)nc(NCc2ccc(C(F)(F)F)cc2)n1 [GW497681]	0	0	10	86	0	0	0	3	0	0							
Fc1cc(Cl)ccc1Nc1ccnc2cc(-c3ccc(CN4CCCCC4)o3)ccc12 [GW560116]	52	0	0	38	0	0	0	4	0	0							
COc1cccc(-c2cc(-c3c[nH]nc3-c3ccccn3)ccn2)c1 [GW680338]	18	0	25	26	0	0	0	34	7	0							
